From ChEMBL document CHEMBL4513216, “Probing the Open Global Health Chemical Diversity Library for Multistage-Active Starting Points for Next-Generation Antimalarials” (ACS Infect Dis, 2020)
The campaign covered roughly 69,000 compounds. About 8,600 (12%) showed an effect of 50% or more. Shown is part of a subset that was picked to be rich in strong results.

Each compound was assayed on Plasmodium berghei (assay: Screen against P. berghei liver stage (PbLuc), transformed with Luciferase, at 10uM). Settings: tested at 10 uM.
Type: functional, HepG2

SMILES	INHIBITION [%]
CNC(=O)[C@@H]1COC[C@H]2CN(C(=O)c3ccc(C)c(F)c3)C[C@H]21	31.9
CN(C)Cc1nc(C2(NC(=O)Nc3ccccc3)CCCC2)no1	-20.1
CNc1cc(C)nc(C2CN(Cc3cc[nH]n3)CCO2)c1 (stereo unspecified)	67.7
Cc1nc(NC2CCOCC2)cc(C2CCN2S(C)(=O)=O)n1 (stereo unspecified)	30.6
O=C(CCn1ccc2ccccc21)N1CCC(Nc2cccnc2)CC1	-22.4
CCOc1cccc(CNCc2ccc(NC(=O)NC(C)C)cc2)c1	-18
CN1Cc2ccccc2CC2(CCN(CCO)CC2)C1=O	-9.23
Cc1oc(C(C)C)cc1C(=O)N1CCN(c2cnn(C)c(=O)c2)CC1	51.1
Cc1cccc(N2CCc3ncc(CNc4ccccn4)n3CC2)n1	-26.1
CN1CCc2nc(C3CCN(C(=O)CCC4CCCC4)CC3)ncc2C1	85.9
CC(=O)N1CCCC(Cc2nccn2C)C1 (stereo unspecified)	5.56
CCc1n[nH]c(C2CN(C(=O)c3ccc4c(c3)COC4)CCO2)n1 (stereo unspecified)	-59.4
Cc1cnn(C2CN(C(C)c3nc(-c4ccccc4)no3)C2)c1 (stereo unspecified)	84
Cc1ccsc1CN(C)Cc1ncccc1C(=O)O	68.3
COc1cccc(NC(=O)NC2(c3noc(CN(C)C)n3)CCCC2)c1	16.2
O=C(O)c1ccccc1-c1ccc(CNC(=O)C2CCOCC2)cc1	56.6
OC(COCc1cccs1)Cn1cc(Br)cn1 (stereo unspecified)	-28.4
O=C(c1ccnnc1)N1C[C@H]2CCC[C@@]2(COCC2CCOCC2)C1	43.8
CN(CC(=O)Nc1cc(C(C)(C)C)n[nH]1)S(C)(=O)=O	3.63

SMILES	INHIBITION [%]
O[C@@H]1CN(Cc2ccc(F)cc2)CC[C@H]1NCc1ccccn1	28.55
O=C1NCCCCC1NCc1csc(-c2ccccn2)n1 (stereo unspecified)	8.07
CCOCC(=O)N1C[C@@H]2COC[C@]2(c2nc(C)no2)C1	63.8
Cc1ccccc1C(=O)N1CCOC(c2ncc(CN(C)C)[nH]2)C1 (stereo unspecified)	-10.4
Cc1ocnc1C(=O)N1CCN(CCOc2ccccc2)CC1	37.6
CCN(CC)c1nc2ccsc2c(=O)n1CCC(=O)NCc1cccs1	30.2
Cn1cc(-n2cc3nc(N4CCOCC4)[nH]cc-3c2=O)cn1	-38.7
Cc1[nH]c2ccc(C#N)cc2c1CCNc1ncnc2c1CCNCC2	44.3
COc1ccc(CC(=O)N2CCCC(c3cc(C)[nH]n3)C2)cc1 (stereo unspecified)	28.62
Cc1ncoc1C(=O)N1CCn2c(COc3cccnc3)cnc2C1C (stereo unspecified)	5.67
Cc1ccc(C(=O)N2CC[C@@H](N(C)C)[C@@H]2Cc2cnn(C)c2)cn1	15.9
CC(=O)Nc1cccc(C(C)NCC2CCS(=O)(=O)CC2)c1 (stereo unspecified)	25.8
CN(Cc1nc(C(F)(F)F)cs1)C(=O)CCc1cccnc1	-7.53
O=C(c1ncccn1)N1C[C@@H]2COC[C@]2(c2nnc(C3CC3)o2)C1	-36.5
CO[C@@H]1CN(c2ccccc2)S(=O)(=O)[C@@]12CCN(Cc1cncs1)C2	41.9
CS(=O)(=O)NC1CC2(CCN(CC3CC3)CC2)Oc2ccccc21 (stereo unspecified)	19.4
CCN(C(=O)CCOC)C(c1ccc(Cl)cc1)c1ccccn1 (stereo unspecified)	58.8
CNC(=O)C1Cn2ccnc2C2(CCN(Cc3cccnc3)CC2)O1 (stereo unspecified)	43.2
O=S(=O)(Nc1cnc(N2CCCC2)nc1)c1ccc(C(F)(F)F)cc1	37.3

SMILES	INHIBITION [%]
CCC(=O)Nc1ccc(N2CCC(OC)CC2)c(C(F)(F)F)c1	45.1
CCC(C)NC(=O)c1cccc(CNCc2csc(C(C)C)n2)c1 (stereo unspecified)	64.5
CN1CCN(C(=O)c2ccnc(N3CCOC(C(F)(F)F)C3)c2)CC1 (stereo unspecified)	-14.1
O=c1c2sccc2nc2n1CCN(Cc1cc(F)ccc1F)CC2	3.91
CCCn1nc(C)c(C(=O)N[C@@H]2CC[C@@H](N3CCCC3)[C@@H]2O)c1C	1.65
C=c1ccoc1=C1NN=C(CNCCn2cc(C)cn2)O1	-25.9
CCCn1nc(C)c2c(C(F)F)cc(=O)n(CC(=O)O)c21	-7.59
CNc1oc(COc2ccc3c(c2)OCO3)nc1C#N	41.5
CCN(C(=O)CN1CCCC1Cc1ccccc1)c1ccccc1 (stereo unspecified)	75.7
O=C(NC[C@H]1CCCC[C@H]1O)c1cccc2[nH]c(-c3ccco3)nc12	23.3
CN(C)c1ccc(C(=O)NCCCc2ccccn2)cn1	62.8
Cc1ccc(CN2CC[C@H]3[C@H](CC(Cn4cccn4)N3C)C2)s1 (stereo partly specified)	25.3
CC(CC#N)N(C)Cc1ccccc1Cl (stereo unspecified)	38.5
CC(=O)N1N=C(c2ccccc2)OC1C(=O)NCCN(C(C)C)C(C)C (stereo unspecified)	30.3
CC(NC(=O)N1CCC2(C1)OCCO2)c1cccc(Cl)c1 (stereo unspecified)	5.58
O=C(C1CCS(=O)(=O)CC1)N1CCC(Cc2ccc(F)cc2)CC1	57.3
Cn1ccnc1CN1CC[C@@H](NS(C)(=O)=O)[C@@H]1Cc1cccnc1	13.6
COC(=O)c1ccc(Cn2cccc(C(F)(F)F)c2=O)c(OC)c1	33.1
